LAP4-GFP MLPCN: modulators of LAP4-GFP expression in yeast, primary screen, S. cerevisiae, multiplex flow cytometry, MLPCN library | 3 h; median GFP as percent of DMSO wells | GFP response vs DMSO, % at 10 µM | actives 0.34% (n = 320,000) | AID 2023, 2009;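 active = GFP response vs DMSO above a set limit, about the screen mean plus 3 SD, cut at about 150% in these data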
AGP1-GFP MLPCN: modulators of AGP1-GFP expression in yeast TOR pathway, primary screen, cell-based, multiplex flow cytometry, S. cerevisiae, MLPCN library. 3 h; GFP as percent of DMSO wells. AID 2066, 2009. actives 0.02% (n = 320,000). GFP response vs DMSO, % at 10 µM;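 active = GFP response relative to DMSO above a set limit, near screen average plus 3 SD, cut at about 150% in these data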;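 also: median GFP channel fluorescence of the gated AGP1 strain per well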
MEP2-GFP yeast: modulators of MEP2-GFP levels in yeast, primary screen, S. cerevisiae, multiplex flow cytometry, MLPCN library; S. cerevisiae MEP2-GFP strain, 3 h; 100% = DMSO control level; GFP response vs DMSO, % at 10 µM; actives 0.51% (n = 330,000); AID 2016, 2009;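 active = GFP response versus DMSO above a set limit, roughly screen mean plus 3 SD, cut at about 180% in these data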;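 also: median GFP fluorescence of the barcode-gated MEP2-GFP cells per well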
CIT2 TOR yeast: modulators of CIT2-GFP expression in yeast, primary screen, S. cerevisiae, GFP fusion, multiplex flow cytometry, MLPCN library | actives 0.065% (n = 320,000) | AID 2029, 2009 | GFP response vs DMSO, % at 10 µM | S. cerevisiae CIT2-GFP strain, 3 h; 100 means same as DMSO wells;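 active = GFP response relative to DMSO above a set limit, near the screen mean plus 3 SD, cut at about 150% in these data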;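 also: ratio of well median GFP fluorescence to mean of DMSO wells on the plate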
RPL19A TOR yeast: RPL19A-GFP expression modulators in yeast, primary screen, cell-based, S. cerevisiae, multiplex flow cytometry, MLPCN; AID 2025, 2009; actives 0.3% (n = 330,000); S. cerevisiae RPL19A-GFP strain, 3 h; active compounds read low; percent response vs DMSO, % at 10 µM;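 active = percent response vs DMSO below 50%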;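 also: median channel GFP fluorescence of the barcoded RPL19A-GFP strain; lower means less RPL19A-GFP as with rapamycin TOR inhibition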
LAP4-GFP pick2: LAP4-GFP expression modulators in yeast, confirmation, cell-based, second cherry pick, flow cytometry; shares compounds with LAP4-GFP MLPCN; S. cerevisiae LAP4-GFP strain, 3 h; GFP response vs DMSO, % at 10 µM; actives 20% (n = 590); AID 2621, 2010;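 active = GFP signal as percent of the solvent control above about 150%, meaning raised reporter expression, limit read from the data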
MEP2 cherry2: modulators of MEP2-GFP levels in yeast, confirmation, S. cerevisiae, flow cytometry GFP, second cherry picks; shares compounds with LAP4-GFP MLPCN; AID 2622, 2010; actives 10% (n = 590); S. cerevisiae MEP2-GFP strain, 3 h; GFP response vs DMSO, % at 10 µM;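 active = GFP signal above 150% of the solvent control wells, that is a rise of more than half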;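 also: median channel GFP fluorescence of all gated yeast cells per well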
RPL19A-GFP pick2: RPL19A-GFP modulators in TOR pathway yeast, confirmation, cell-based, S. cerevisiae, flow cytometry, second cherry pick | shares compounds with LAP4-GFP MLPCN | S. cerevisiae RPL19A-GFP strain, 3 h; active compounds read low; 100% means same as DMSO wells | GFP response vs DMSO, % at 10 µM | actives 3% (n = 590);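 active = under 65% GFP response relative to DMSO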;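 also: median GFP channel fluorescence per well over the all cells gate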
CIT2-GFP pick2: modulators of CIT2-GFP expression in yeast, confirmation, flow cytometry, second cherry pick, single plex; shares compounds with LAP4-GFP MLPCN; S. cerevisiae CIT2-GFP strain, 3 h; DMSO control wells read 100%; GFP response vs DMSO, % at 10 µM; actives 8% (n = 590); AID 2624, 2010;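 active = GFP response vs DMSO above about 150%, limit read from the data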;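 also: median green fluorescence per well over all gated yeast cells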
AGP1-GFP pick2: AGP1-GFP expression modulators, hit retest, confirmation, cell-based, flow cytometry, S. cerevisiae, cherry pick set 2; shares compounds with LAP4-GFP MLPCN; S. cerevisiae AGP1-GFP strain, 3 h; percent response vs DMSO, % at 10 µM; 590 tested, under 10 active;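 active = over 150 percent of DMSO response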;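 also: median GFP channel fluorescence over all cells without mother daughter split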
s288c autofluor: compound autofluorescence in yeast s288c, dose response, artefact control for yeast TOR pathway GFP screen, s288c strain. shares compounds with LAP4-GFP MLPCN. S. cerevisiae s288c, 520 nm autofluorescence, flow cytometry, 3 h; active compounds read high; zero means same as solvent-only cells. fluorescence change (kMESF span) at 33 µM. 610 tested, under 10 active. AID 2757, 2010;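 active = fluorescence span over the dose series, or activity score, above about 33, limit read from the data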
s288c autofl DR: autofluorescence of compounds in yeast s288c, dose response, artefact control for yeast TOR pathway GFP screen, primary hits, KU SAR, s288c parental | fluorescence change (span) at 33 µM | shares compounds with LAP4-GFP MLPCN | AID 488829, 2010 | S. cerevisiae s288c parental, compound autofluorescence, flow cytometry, 3 h | 110 tested, under 10 active;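 active = fluorescence change span, or the activity score built from it, above 25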
TORC1 bypass gr: wild-type yeast growth inhibition sparing TORC1 bypass cells, mechanism study for yeast TOR pathway GFP screen, BY4741 wild type, TORC1 bypass strain | AID 504456, 2011 | 120 tested, under 10 active | growth rating (0-3) at 30 µM | shares compounds with LAP4-GFP MLPCN | S. cerevisiae BY4741 spot growth rating, 48-72 h; active compounds read low;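 active = growth rating at most 1 for wild type yeast while the TORC1 bypass strain still grows fully, rated 3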
Of the large screens only hits and unclear results are named; the others gave an inactive call (follow-up assays come after a bar, where shown). In the library only some 0.89% were active in any assay of this set; here they are far more common.

COC(=O)C1=C(c2ccccc2OCc2ccccc2)C[C@@H]2CC[C@H]1N2C(=O)NCCCOC(C)C	none
CCOC(=O)C1CCN(/C=C2/C(=O)NC(=S)N(c3ccccc3F)C2=O)CC1	none
COc1cc(/C=C/[N+](=O)[O-])ccc1O	LAP4-GFP MLPCN 244.5 | LAP4-GFP pick2 191.3 | MEP2 cherry2 inactive | RPL19A-GFP pick2 inactive | CIT2-GFP pick2 inactive | AGP1-GFP pick2 inactive | s288c autofluor inactive
O=C1NC(=O)N(Cc2ccco2)C(=O)/C1=C/c1ccc(-c2cccc([N+](=O)[O-])c2)o1	LAP4-GFP MLPCN 169.3 | s288c autofluor inactive
CCC(=NC1CC1)c1c(O)n(-c2ccc(OC)cc2)c(=O)[nH]c1=O	none
C[C@]12CCC3C(CC[C@H]4C[C@@H](O)CC[C@]34C)C1CC[C@@]2(O)C(F)(F)F (stereo not given in full)	none
O=C(O)C(Cc1cnc[nH]1)NS(=O)(=O)c1ccc(Br)cc1 (stereo not given)	none
CCCCCn1c(=O)c(C(=O)Nc2nc3ccccc3[nH]2)c(O)c2ccccc21	none | LAP4-GFP pick2 inactive | MEP2 cherry2 inactive | RPL19A-GFP pick2 inactive | CIT2-GFP pick2 inactive | AGP1-GFP pick2 inactive | s288c autofluor inactive
O=C1NC(=O)N(c2cccc(Cl)c2)C(=O)/C1=C\c1ccc(Sc2nc3ccccc3[nH]2)o1	none
O=C1NC(=O)N(CCC2=CCCCC2)C(=O)/C1=C\c1cccs1	none
Cc1ccc(/C=C2\C(=O)NC(=S)N(c3ccc(F)cc3)C2=O)s1	LAP4-GFP MLPCN 237.4 | LAP4-GFP pick2 199.0 | MEP2 cherry2 inactive | RPL19A-GFP pick2 inactive | CIT2-GFP pick2 inactive | AGP1-GFP pick2 inactive | s288c autofluor inactive
Cc1ccc(/C=C2\C(=O)NC(=S)N(c3ccccc3F)C2=O)s1	none | LAP4-GFP pick2 inactive | MEP2 cherry2 inactive | RPL19A-GFP pick2 64.5 | CIT2-GFP pick2 inactive | AGP1-GFP pick2 inactive | s288c autofluor inactive
O=C(O)c1cc[c]([Hg][Cl])cc1	LAP4-GFP MLPCN 255.0 | LAP4-GFP pick2 190.4 | MEP2 cherry2 193.0 | RPL19A-GFP pick2 inactive | CIT2-GFP pick2 inactive | AGP1-GFP pick2 inactive | s288c autofluor inactive
O=C(Cc1ccccc1F)N1CCN(CC(=O)N2CCCC2)CC1	none
COC(=O)C1=C(c2cccc3c2S(=O)(=O)c2ccccc2-3)C[C@@H]2CC[C@H]1N2C(=O)N1CCc2cc(OC)c(OC)cc2C1	none
O=C1NC(=O)N(CCc2ccc(F)cc2)C(=O)/C1=C/c1cccs1	LAP4-GFP MLPCN 171.8 | s288c autofluor inactive
C[C@@H]1C[C@@H]([C@H](O)CC2CC(=O)NC(=O)C2)C(=O)[C@@H](C)C1	RPL19A TOR yeast 49.0 | LAP4-GFP pick2 inactive | MEP2 cherry2 157.2 | RPL19A-GFP pick2 inactive | CIT2-GFP pick2 inactive | AGP1-GFP pick2 inactive | s288c autofluor inactive | s288c autofl DR inactive | TORC1 bypass gr inactive
Cc1cccc(NC(=O)COC(=O)c2cc(C)n(C3CC3)c2C)c1	none
C[C@]12CCC3C(CC[C@H]4C[C@@H](O)CC[C@]34C)C1C[C@@H](Br)[C@@H]2O (stereo not given in full)	none
CCOc1ccc(NC2=NCCCS2)cc1	none
O=C1NC(=O)N(c2ccccc2)C(=O)/C1=C/c1ccc(Sc2ccccc2)o1	LAP4-GFP MLPCN 170.0 | s288c autofluor inactive
COc1ccc(-n2c(/C=C/c3ccc(O)c(OC)c3)nc3ccccc3c2=O)cc1	none
COc1ccc(N2C(=O)/C(=C/c3cccs3)C(=O)NC2=S)cc1	none | LAP4-GFP pick2 inactive | MEP2 cherry2 inactive | RPL19A-GFP pick2 63.5 | CIT2-GFP pick2 inactive | AGP1-GFP pick2 inactive | s288c autofluor inactive
CCC(=NCCCN(C)C)c1c(O)n(-c2ccc(OC)cc2)c(=O)[nH]c1=O	LAP4-GFP MLPCN 155.9 | LAP4-GFP pick2 inactive | MEP2 cherry2 inactive | RPL19A-GFP pick2 inactive | CIT2-GFP pick2 inactive | AGP1-GFP pick2 inactive
CN1C2CCC1C(C(=O)O)C(O)C2 (stereo not given)	none
C=CCN1C(=O)/C(=C/c2cccs2)C(=O)NC1=S	LAP4-GFP MLPCN 204.2 | LAP4-GFP pick2 inactive | MEP2 cherry2 inactive | RPL19A-GFP pick2 inactive | CIT2-GFP pick2 inactive | AGP1-GFP pick2 inactive | s288c autofluor inactive
CN(C)C(=O)Oc1ccnc2cc(Cl)ccc12	none | LAP4-GFP pick2 inactive | MEP2 cherry2 inactive | RPL19A-GFP pick2 inactive | CIT2-GFP pick2 inactive | AGP1-GFP pick2 inactive | s288c autofluor inactive
CN(C)C(=O)Oc1ccc(Cl)c2cccnc12	none (no result: AGP1-GFP MLPCN)
CCN(CC)CCC(=O)O[C@H]1CC[C@]2(C)C3CC[C@@]4(C)C(CC[C@]4(C)O)C3CC[C@H]2C1 (stereo not given in full)	LAP4-GFP MLPCN 176.9 | LAP4-GFP pick2 inactive | MEP2 cherry2 inactive | RPL19A-GFP pick2 inactive | CIT2-GFP pick2 inactive | AGP1-GFP pick2 inactive

Assay outcomes: PubChem, NMMLSC
